# The entries come from a sample that favours hits as a whole.
# Sa helicase inh – blocks Staphylococcus aureus DNA helicase; purified S. aureus helicase, fluorescence unwinding assay; inhibition, % (no concentration beside the values); actives 0.05% (n = 120,000); in the data active = inhibition above about 25%, passing the limit was not always enough;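 also: 0% = mean of negative control wells and 100% = mean of positive control wells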
# Sa growth inh – S. aureus growth inhibition; S. aureus RN4220 growth, OD600, 20 h, 42 °C; hits give low values; relative growth, % (no concentration beside the values); actives 0.53% (n = 170,000); AID 720641;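 active = relative growth at most 50% at the other temperature and 20+ points below 30 °C, or under 10% at both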
# The depositor's hits bear a star; nt = no result given; ! = not active in a repeat.
SMILES,Sa helicase inh,Sa growth inh
COC(=O)c1cc(=O)n(-c2cc(Cl)cc(Cl)c2)[nH]1,40,13*
CS/C(=N\S(=O)(=O)c1cccs1)NC(=O)c1ccccc1,13,98
O=C1CCN(C(=O)c2ccc(COc3ccccc3)cc2)CC1,11,93
CCCCc1sc(N)nc1-c1ccc2c(c1)CCN2S(C)(=O)=O,12,110
O=C(/C=C/C(=O)c1ccc2ccccc2c1)c1ccccc1,3,-0.4*
CSc1cccc(NC(=O)CSc2nnc(COc3ccccc3)o2)c1,-10,108
CCc1ccccc1-n1c(=O)oc2ccc(Cl)cc2c1=O,-17,-0.8*
N#C/C(=C\c1ccco1)c1ccc(Cl)cc1,nt,49*
O=C1C(Sc2ncn[nH]2)=C/C(=N/S(=O)(=O)c2ccc(Cl)cc2)c2ccccc21,24,1.2*
CCSC1=C(C#N)C2(CCCCC2)C(C#N)=C(N)N1,10,108
Cc1ccsc1C=Nc1ccc(Cl)cn1,17,nt
CCCCn1cnc2cc(NCc3ccc(Br)cc3)ccc21,6,7.6*
COC(=O)c1cc2ccccc2nc1-c1ccc(F)cc1,-15,85
FC(F)(F)c1cccc(N=Cc2ccccc2)c1,8,96
CCn1cc(C(=O)O)c(=O)c2cc(F)c(N3CCN(C)CC3)cc21,-28,-0.9*
CCOc1ccc(/C=C(\C#N)C(=O)NCc2ccco2)cc1OC,3,103
O=S(=O)(Nc1ccc2oc3c(c2c1)CCCC3)c1ccc(F)cc1,0,39*
Cc1cc(C)n(-c2ccccc2)n1,11,108
CCSc1nc2ccccc2s1,-22,85
O/N=C/c1ccc(Cl)cc1,6,96
CCS(=O)(=O)c1ncc(Cl)c(C(=O)Nc2ccc(Cl)cc2)n1,-5,1.8*
CCN1/C(=C\C=C2\C(=O)N(C)C(=S)N2C)Sc2ccccc21,-3,81
CCC(=O)Nc1nc2c(s1)CSc1ccccc1-2,26,6.6*
Cc1ccc(CNc2ccc3c(c2)ncn3C2CCCCC2)cc1,-7,-0.5*
COC(=O)C(N)Cc1c[nH]c2ccccc12 (stereo not given),-18,94
SMILES,Sa helicase inh,Sa growth inh
CN1CCN(c2c(F)cc3c(=O)c(C(=O)O)cn4c3c2SCC4)CC1,nt,-0.4*
CCNc1nc(NCC)n2c(SCC(=O)/C=C3/N(C)c4ccccc4C3(C)C)nnc2n1,-28,112
CCCCCN1COc2ccc3c4c(c(=O)oc3c2C1)CCC4,19,101
O=C(CC(Sc1ccc(Br)cc1)C(=O)O)c1ccc(Cl)cc1 (stereo not given),12,2.0*
O=C1CCCN1c1ccc(S(=O)(=O)Nc2ccc3oc4c(c3c2)CCCC4)cc1,6,115
O=C(O)c1ccccc1NS(=O)(=O)c1ccccc1,13,120
Nc1cccc2c1C(=O)N(C(=O)C1CCCN1C(=O)c1cccs1)C2=O (stereo not given),-11,82
O=C(c1ccccc1)N1CCC(c2nc3c(nnn3Cc3ccccc3)c(=O)[nH]2)CC1,-1,2.9*
O=C(O)C(C(=O)C1CC1c1ccccc1)=C1SCCS1 (stereo not given),9,131
CCCn1c2ccccc2c2cnn(CC(=O)N(C)Cc3ccccc3)c(=O)c21,-12,93
CN1/C(=C/C=C(C#N)C#N)C=Cc2ccccc21,-50,76
Cc1ccccc1NC(=O)Nc1cc2sccc2n1C,4,109
Cc1cc2ccccn2c1C(=O)Nc1ccccc1,-4,87
O=C(NCCSc1nnnn1-c1ccccc1)C(c1ccccc1)c1ccccc1,-4,104
O=C1NC2(CCc3ccccc32)C(=O)N1Cc1ncc(-c2ccccc2)o1 (stereo not given),-14,146
CCOc1ccc2[nH]c(=O)c(CN(Cc3cccnc3)S(=O)(=O)c3ccccc3)cc2c1,17,103
COCCNC(=O)c1cc2c(=O)n3cccc(C)c3nc2n(Cc2cccnc2)c1=N,-2,109
Cc1ccc(OC(=O)c2cc(-c3ccc4c(c3)OCCO4)on2)cc1C,nt,2.2*
O=C(CSc1nc2ccccc2s1)c1ccc2c(c1)OCO2,-13,99
C/C=C\C1=C(C(=O)O)N2C(=O)C(NC(=O)C(N)c3ccc(O)cc3)C2SC1 (stereo not given),nt,1.2*
CCN1CCCC1CNCC(=O)Nc1ccc(C)c(Br)c1 (stereo not given),0,98
CC(=O)N1CCN(Cc2csc(Nc3ccccc3)n2)CC1,-6,106
CCC(C)S(=O)(=O)c1oc(-c2ccc(F)cc2)nc1S(=O)(=O)c1ccc(F)cc1 (stereo not given),nt,15*
CN1C(=O)CC(C(=O)Nc2ccc(C(=O)O)cc2)SC1=Nc1ccc(Cl)cc1 (stereo not given),nt,92
CCc1[nH]c(=S)c(C#N)c(-c2ccccc2)c1C(=O)OC,2,122
SMILES,Sa helicase inh,Sa growth inh
CSc1ccccc1NC(=O)CC(=O)Nc1ccccc1SC,2,83
COc1ccc(-c2nnc(SC(C)c3nnc(-c4cccs4)o3)o2)cc1 (stereo not given),13,81
N#CCCSc1nnc2c(Cl)cc(Cl)cn12,-8,80
COc1ccc(/C=N/N=C(N)N)cc1OC,35,103
CCOc1ccc(NC(=S)NCCCn2ccnc2)cc1,5,97
N#C/C(=C\c1ccco1)S(=O)(=O)c1ccc(Cl)cc1,4,88
CC[C@H]1OC(=O)[C@H](C)[C@@H](O[C@H]2C[C@@](C)(OC)[C@@H](O)[C@H](C)O2)[C@H](C)[C@@H](O[C@@H]2O[C@H](C)C[C@H](N(C)C)[C@H]2O)[C@](C)(OC)C[C@@H](C)C(=O)[C@H](C)[C@@H](O)[C@]1(C)O,nt,-0.8*
Cc1cc(C(=O)COc2ccc3ccc(=O)oc3c2)c(C)n1-c1nccs1,12,89
O=C(N=Nc1c2ccccc2c2nc3no[nH]c3nc12)c1ccccc1O,-28,0.6*
COC(=O)c1ccc(C)c(NC(=O)C(C)Sc2ccccc2)c1 (stereo not given),-7,100
COc1ccc(-c2nsc(NC(=O)C(C)Oc3ccc(Cl)c(C)c3)n2)cc1 (stereo not given),nt,84
O=C(Cn1nnc2ccccc2c1=O)NC(=O)NCc1ccccc1,-4,92
CCCn1cnc2cc(NCc3ccccc3O)ccc21,0,98
O=C(/C=C\c1ccco1)Oc1cccc2cccnc12,17,1.6*
Cc1nc2c(-c3ccccc3)c(C)[nH]n2c(=O)c1Cc1ccc(Br)cc1,nt,0.1*
CC(Oc1ccc(F)cc1)C(=O)Nc1nc(-c2ccc(F)cc2)ns1 (stereo not given),nt,2.3*
CCOC(=O)c1cccc(-c2ccc(C3C(C#N)=C(N)OC4c5ccccc5OC(=O)C43)o2)c1 (stereo not given),-29,68
Cc1ccc2c(c1)c1c3n2CC(O)CN=C3CCC1 (stereo not given),20,93
CCCCS(=O)(=O)c1oc(-c2cccs2)nc1S(=O)(=O)c1ccc(F)cc1,nt,103
CO[C@H]1/C=C/O[C@@]2(C)Oc3c(C)c(O)c4c(O)c(c(C=NN5CCN(C)CC5)c(O)c4c3C2=O)NC(=O)/C(C)=C\C=C\C(C)[C@H](O)[C@@H](C)[C@@H](O)[C@@H](C)[C@@H](OC(C)=O)[C@@H]1C (stereo not given in full),nt,1.3*
CN(C)S(=O)(=O)c1ccc(NC(=O)Nc2ccccc2)cc1,0,85
Oc1ccccc1C=Nc1ccccc1N1CCCCC1,-35,108
CS(=O)(=O)c1ccc(-c2csc(-c3cccs3)n2)cc1,15,96
CCC(=O)N1c2ccc(S(=O)(=O)CCC(=O)Nc3ccc(C)c(F)c3)cc2CC1C (stereo not given),-21,91
CCCCN1CC(C(=O)NCCc2ccc(Cl)cc2)CC1=O (stereo not given),11,118
CCC[C@@H]1C[C@@H](C(=O)N[C@H]([C@H]2O[C@H](SC)[C@H](O)[C@@H](O)[C@H]2O)[C@H](C)O)N(C)C1,nt,0.0*
O=C(O)C1CC(=O)N(CCC23CC4CC(CC(C4)C2)C3)C(=Nc2ccc(Cl)cc2)S1 (stereo not given),18,-0.5*

# High-throughput results: PubChem BioAssay, ICCB-Longwood Screening Facility, Harvard Medical School
